Assay outcomes deposited in PubChem BioAssay by SRMLSC.
Rows were chosen to be rich in hits. Some 6.8% of all compounds tested hit in one or more screens of this group.
MK inhibit: S. pneumoniae MK inhibitors, primary screen, biochemical, PK/LDH-coupled NADH absorbance; mevalonate kinase [Streptococcus pneumoniae D39]; purified MK, PK/LDH-coupled NADH absorbance 340 nm; inhibition, % at 10 µM; hit rate 0.48% among 65,000;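 active = ranked among the strongest by inhibition in the single 10 µM screen, a fixed top-ranked set picked for dose follow-up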
Autofluor 339: intrinsic fluorescence of library compounds, ex339/em460 – biochemical, MLSMR library, data from DPM-DC assay, artefact control, profiling panel; compound autofluorescence, ex339/em460 nm, NADH buffer; hits give high values; 1 = no-compound wells, NADH background; fluorescence fold increase at 10 µM; hit rate 5.5% among 65,000; AID 709, 2007;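 active = at 10 µM, mean starting fluorescence two-fold or more over control wells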;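 also: signal is the first read of a kinetic run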
Abs 340nm: compound light absorbance at 340 nm, profiling panel, artefact control, biochemical, MLSMR library, data from PS, PMK, MK assays | fold change at 10 µM | compound absorbance at 340 nm, fold over control | 65,000 tested, under 10 active;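 active = at 10 µM dose, initial 340 nm absorbance at least 2 fold that of control wells; inactive = change under 2 fold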;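 also: initial absorbance extrapolated from kinetic A340 decline of NADH oxidation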
PMK inhibit: S. pneumoniae PMK inhibitors, primary screen, biochemical, mevalonate pathway, pilot trial included | phosphomevalonate kinase (Streptococcus pneumoniae D39) | purified PMK, PK/LDH-coupled NADH absorbance 340 nm | inhibition, % at 10 µM | hit rate 0.49% among 65,000 | AID 539, 2006;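 active = top-ranked compounds by inhibition in the single 10 µM screen, taking a fixed number of the strongest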
NADH coupling: inhibitors of PK/LDH coupling enzymes, profiling panel, artefact control, biochemical, MLSMR library. AID 774, 2007. hit rate 0.02% among 65,000. IC50, µM (doses to about 10 µM). coupled PK/LDH NADH assays, four targets;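 active = single-dose screening hits from any of four coupled enzyme assays that gave an IC50 when retested across doses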;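 also: the DPM-DC format reads NADH fluorescence rather than 340 nm absorbance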
DPM-DC inhibit: S. pneumoniae DPM-DC inhibitors, primary screen, biochemical, PK/LDH-coupled NADH fluorescence; diphosphomevalonate decarboxylase (Streptococcus pneumoniae D39); purified DPM-DC; calls only at 10 µM; hit rate 0.49% among 65,000;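 active = the 320 compounds with the highest percent inhibition in the single-dose primary screen, excluding strongly autofluorescent ones, cut at about 32% in these data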;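 also: kinetic rate of NADH fluorescence loss reporting ADP formed by the decarboxylase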
A number is an active result; 0 = inactive; - = no result shown; + = active, no number.

SMILES | MK inhibit | Autofluor 339 | Abs 340nm | PMK inhibit | NADH coupling | DPM-DC inhibit
COc1ccc(CCNC(=O)c2c(O)c3c([nH]c2=O)CCCC3)cc1 | 0 | 0 | 0 | 0 | 0 | 0
COc1ccc2cc3cc(C(=O)NCCc4ccc(OC)c(OC)c4)oc3nc2c1 | 0 | 4.61 | 0 | 0 | 0 | -
CN(C)c1nc(Nc2ccc(Cl)cc2)nc(OCC#N)n1 | 0 | 0 | 0 | 0 | 0 | 0
COCCNC(=O)c1c(N)n(CCC2=CCCCC2)c2nc3ccccc3nc12 | 0 | 2.5 | 0 | 0 | 0 | -
COc1ccccc1NC(=O)Cn1cnc2c(cnn2-c2ccc(C)c(C)c2)c1=O | 0 | 0 | 0 | 0 | 0 | 0
N=c1c(C(=O)NC2CCCC2)cc2c(=O)n3ccccc3nc2n1CCN1CCOCC1 | 0 | 0 | 0 | 0 | 0 | -
COc1ccc(-c2nc(C#N)c(N3CCCCCC3)o2)cc1 | 0 | 2.3 | 0 | 0 | 0 | -
CNC(=O)Cn1ncc2c(C)n(Cc3ccc(C)cc3)c(C)c2c1=O | 0 | 0 | 0 | 34 | 0 | 0
COC(=O)c1ccc(S(=O)(=O)N(Cc2cc3cc4c(cc3[nH]c2=O)OCO4)C2CCCCC2)cc1 | 0 | 3.57 | 0 | 0 | 0 | -
Cc1c(OCc2nn[nH]n2)ccc2c3c(c(=O)oc12)CCCC3 | 0 | 3.8 | 0 | 0 | 0 | -
COc1ccc2nc(C)c(C(=O)OCCN(C)C)cc2c1 | 0 | 2.1 | 0 | 0 | 0 | 0
CCc1cc(=O)oc2cc(C)c3c(C)coc3c12 | 0 | 2.4 | 0 | 0 | 0 | 0
CN(C)C(=O)CSc1nnc([C@H](Cc2c[nH]c3ccccc23)NC(=O)OC(C)(C)C)o1 | 0 | 0 | 0 | 0 | 0 | 0
CC1(C)CCCN(C(=O)c2coc(=O)c(Br)c2)C1 | 0 | 3.7 | 0 | 0 | 0 | -
Cc1c2cccn2cc[n+]1C | 0 | 3.8 | 0 | 0 | 0 | -
COc1cc(OC)c(-c2nn3c(-c4ccncc4)nnc3s2)cc1OC | 0 | 0 | 0 | 0 | 0 | 0
CC(C)N1C(=O)CCC1C(=O)N1CCCc2ccccc21 (centres undefined) | 0 | 0 | 0 | 0 | 0 | 0
CCOC(=O)c1c(CN2CCN(CCO)CC2)n(C)c2cc(Br)c(OC)cc12 | 0 | 0 | 0 | 0 | 0 | 0
CCc1cc2c(=O)c(-c3nc4ccccc4[nH]3)coc2cc1OC(=O)N1CCOCC1 | 0 | 0 | 0 | 0 | 0 | +
O/N=C1\CCC\C1=C/c1ccco1 | 0 | 0 | 0 | 0 | 0 | +
NC(=O)C1CCN(c2nc(-c3ccccc3)nc3c2oc2ccccc23)CC1 | 0 | 2.15 | 0 | 0 | 0 | 0
CCOC(=O)c1cccc(NC(=O)c2cc3sccc3n2C)c1 | 0 | 0 | 0 | 0 | 0 | 0
COC(=O)C(C)Oc1ccc2c3c(c(=O)oc2c1)CCCCC3 (centres undefined) | 0 | 3 | 0 | 0 | 0 | -
CCOC(=O)CSc1nc(N)c2c3c(sc2n1)CCCC3 | 0 | 0 | 0 | 0 | 0 | 0
CCc1nnc2sc(-c3ccc(NC(=O)CSc4ccc(Cl)cc4)cc3)nn12 | 0 | 3.04 | 0 | 0 | 0 | +
SMILES | MK inhibit | Autofluor 339 | Abs 340nm | PMK inhibit | NADH coupling | DPM-DC inhibit
COc1ccc2[nH]c(=O)c(CN(C)C(=O)C3CCCCC3)cc2c1 | 0 | 3.5 | 0 | 0 | 0 | -
CCCN1CC=C2C(C#N)=C(N)C(C#N)(C#N)C(c3cccc(OC)c3OC)C2C1 (centres undefined) | 0 | 2.2 | 0 | 0 | 0 | 0
COc1ccc(Br)cc1C1N2CC3(C)CN1CC(C)(C2)C3=O (centres undefined) | 0 | 0 | 0 | 0 | 0 | 0
Cc1ccc(-c2nnc(SCC(=O)O)n2N)cc1 | 0 | 0 | 0 | 0 | 0 | 0
C=CCNCc1cccn1-c1ccccc1 | 0 | 0 | 0 | 0 | 0 | 0
CCC(C)NC(=O)c1ccccc1C(=O)NC(C)CC (centres undefined) | 0 | 0 | 0 | 0 | 0 | 0
Cc1ccc2nc(-c3ccc4c(c3)OCCO4)cc(C(=O)O)c2c1 | 0 | 0 | 0 | 0 | 0 | 0
O=C(Nc1cc2nn(-c3ccccc3)nc2cc1Cl)c1ccco1 | 0 | 3.8 | 0 | 0 | 0 | -
CC1(C)Cc2c(C#N)c(NC3CCCCC3)nc(-c3ccco3)c2CO1 | 0 | 2.2 | 0 | 0 | 0 | -
Cc1cc(NC(=O)CCC2CCCC2)no1 | 0 | 0 | 0 | 0 | 0 | 0
O=C(c1ccc(=O)[nH]c1)N(Cc1ccco1)C1(C(=O)NC2CCCC2)CCCCC1 | 0 | 0 | 0 | 0 | 0 | 0
Cc1nc2ccccn2c1/C(O)=C1\C(=O)C(=O)N(CCCN(C)C)C1c1ccc(Cl)cc1 (centres undefined) | 0 | 0 | 0 | 0 | 0 | 0
CC1CCCCN1C(=O)C12CCC(C)(/C(=N/O)C1)C2(C)C (centres undefined) | 0 | 0 | 0 | 0 | 0 | 0
Cn1c2ccccc2c2cnn(CC(=O)N3CCN(c4ncccn4)CC3)c(=O)c21 | 0 | 0 | 0 | 25 | 0 | 0
Cc1nn(-c2ccccc2)c2sc(C(=O)N(CC(=O)NC3CCCC3)Cc3ccco3)cc12 | 0 | 0 | 0 | 0 | 0 | 0
CC1=CC2=NC(=O)CC(C)(C(=O)N(CC(=O)NC(C)(C)C)C3CCCC3)N2C=C1 (centres undefined) | 0 | 3.8 | 0 | 0 | 0 | -
CCOC(=O)c1cc(-c2ccc3c(c2)OCCO3)nc2c1c(C)nn2CCC#N | 0 | 4.9 | 0 | 0 | 0 | -
Cc1ccc(-c2nc(C#N)c(N3CCCCC3)o2)cc1 | 0 | 2.2 | 0 | 0 | 0 | -
O=c1cc(-c2ccc3c(c2)OCO3)oc2ccccc12 | 0 | 3.65 | 0 | 0 | 0 | -
c1csc(Cn2c(-c3cccs3)nc3ccccc32)c1 | 0 | 2.8 | 0 | 0 | 0 | 0
CC(C)c1cc(NCCN2CCOCC2)n2c(nc3ccccc32)c1C#N | 0 | 0 | 0 | 0 | 0 | 0
COc1cc2c(cc1OC)-c1cc(NCc3ccccn3)nc(=O)n1CC2 | 52 | 3.4 | 0 | 0 | 0 | -
COc1ccc(-c2cc(C(F)(F)F)n3nc(C(=O)Nc4cc(C)on4)cc3n2)cc1OC | 0 | 3.8 | 0 | 0 | 0 | -
CN(C)S(=O)(=O)Nc1ccccc1C(N)=O | 0 | 2.9 | 0 | 0 | 0 | -
O=C(NCC1CCCO1)C1CCN(S(=O)(=O)N2CCCC2)CC1 (centres undefined) | 0 | 0 | 0 | 0 | 0 | 0
CCN(CC)CCNc1nc2ccccc2n1C | 0 | 0 | 0 | 0 | 0 | 0
Brc1ccccc1Cn1c(-c2cncs2)nc2ccccc21 | 0 | 0 | 0 | 0 | 0 | 0
O=C(Cn1cnc2ccccc2c1=O)NC1CCCc2ccccc21 (centres undefined) | 0 | 0 | 0 | 0 | 0 | 0
Cc1ccc2[nH]c(=O)c3cc(C(=O)NCCN4CCN(C)CC4)sc3c2c1 | 0 | 2.4 | 0 | 0 | 0 | -
CCOC(=O)N1CCC2(CC1)CC(=O)c1c(ccc3oc(C(=O)O)c(C)c13)O2 | 0 | 3.4 | 0 | 0 | 0 | -
